Out of some 48,000 compounds screened, about 13,000 (27%) showed an effect of 50% or more. This is one part of the list.
tested on: Wolbachia pipientis; assay: Anti-Wolbachia Cell-Based Screen; type: functional; design: scale not given: in the data most compounds retested in dose-response had high values; details: 5 µM

Compound | Percent Effect
CC1(c2cc[nH]n2)CCN(C(=O)c2ccc(Cl)cc2)CC1 | 120.3%
CN(CCCc1cc(-c2ccccc2)n[nH]1)C(=O)CCCn1cncn1 | 1.593%
Cc1ccccc1CC(C)(C)NC(=O)COc1cccc(C(N)=O)c1 | 8.164%
Fc1ccc(-c2nnc(CN3CCCC(Cn4cncn4)C3)o2)cc1 (stereo unspecified) | 112.2%
O=C(O)CC1COCCN1C(=O)C1(c2ccc(Cl)cc2)CCC1 (stereo unspecified) | 14.34%
Cn1cnc(S(=O)(=O)NCCN2CCCCCC2)c1Cl | 104.3%
Cc1cccc(S(=O)(=O)N2CSCC2C(=O)NC(C)(C)C)c1 (stereo unspecified) | -10.25%
N[C@@H]1CCN(Cc2ccccc2CS(=O)(=O)c2ccccc2)C[C@H]1O | -11.48%
COc1cccc(COCC(=O)N2CCC(CC(N)=O)CC2)c1 | -12.19%
FC(F)(F)c1cc(NCCn2ncnn2)nc(-c2cccnc2)n1 | -6.298%
CC(C(=O)Nc1cccc(C(F)(F)F)c1)N(C)CCN1CCOCC1 (stereo unspecified) | -13.73%
CCCNC(=O)c1ccc(S(=O)(=O)NCC2(O)CCCNC2)cc1 (stereo unspecified) | -4.599%
CS(=O)(=O)CCC(=O)Nc1cc(Cl)c(Cl)cn1 | -8.334%
O=C(CSC1=NS(=O)(=O)c2cc(F)ccc2N1)Nc1ccc(Cl)cc1 | 115.7%
CN(C)c1nccc(CNS(=O)(=O)c2cc(Cl)cc(Cl)c2)n1 | -1.753%
CCS(=O)(=O)N1CCN(C(=O)c2ccc(Cn3cc(Br)cn3)cc2)CC1 | -241.9%

Compound | Percent Effect
CC1CN(C)CCN1C(=O)c1cnc2c(cnn2C2CCCC2)c1 (stereo unspecified) | 101.7%
O=C(O)C(F)(F)F.O=C([C@@H]1C[C@@H]2CCN(c3cccc(F)c3)C[C@H]2O1)N1CCCC1 | 103.2%
CCc1ccc(CCC(=O)N2CCC(=O)Nc3cccnc32)cc1 | -4.556%
Cc1ccccc1C(=O)N1CCOC2(CNCCOC2)C1 (stereo unspecified) | -17.32%
COCCNc1nc2c(c(NCc3ccncc3)n1)CCNCC2 | 24.23%
CS(=O)(=O)c1ccc(CNC(=O)N2CCC(c3ccccc3)CC2)cc1 | -1.969%
NCC1CCN(c2cnn(CCCn3cccn3)c(=O)c2)CC1 | 3.68%
CCn1nc2c(cc1=O)CN(CCOc1ccc(C#N)cc1)CC2 | 2.029%
CCN1CC[C@@]2(C(=O)N(C)C)CCN(C(=O)Cc3ccccc3)CC[C@@H]12.O=C(O)C(F)(F)F | 0.7047%
Cn1cc(CN2CC[C@@H]3[C@@H]2CCN3C(=O)c2cccc(F)c2)cn1.O=C(O)C(F)(F)F | -56.05%
Cc1cc(C)c2c(N3CCC(C(=O)N4CCCC4)CC3)ncnc2n1 | 96.05%
Oc1cc(CN2CCCCC2c2cccnc2)nc2c(F)cccc12 (stereo unspecified) | -16.88%
Cc1n[nH]c(C)c1CNC(=O)NC1CCCCC1 | -5.785%
CC(=O)c1ccc(-c2cnn(CC(=O)Nc3cc(C)nn3C)c2)nc1 | 2.251%
CCc1ccc(CN2CCc3[nH]nc(C(=O)N4CCNC(=O)C4)c3C2)o1 | -23.7%

Reference: ChEMBL document CHEMBL3988442, “University of Dundee, Small-Polar-MMV Screening Library” (2021)
